# According to PubChem BioAssay:
# The list shows a part of the results. Activity calls are given as the source filed them. Unless noted, no stated cut-off is given here; in the data, active means activity above about 50%; inactive means the rest.
# Columns and labels:
# [1] = target: Tumor necrosis factor receptor superfamily member 10B (Homo sapiens) (UniProt O14763); experiment: caspase-8 TRAIL sensitization, hit retest, confirmation, cell-based, NB7+caspase-8, with/without TRAIL, luminescence panel (AID 651596); settings: NB7 neuroblastoma + caspase-8, TRAIL sensitization, luminescence viability, with TRAIL, mean of runs, at 10 µM, stronger effect = higher value
# [2] = as above; settings: NB7 neuroblastoma + caspase-8, without TRAIL, luminescence viability, without TRAIL, mean of runs, at 10 µM
# [3] = HIF-2a reporter inhibitor retest, confirmation, luminescence, 786-0 RCC cells (AID 651580;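 active means mean inhibition across four replicates of at least 40 percent at the single tested concentration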); settings: HIF-2a luciferase reporter luminescence, overnight, at 18.8 µM, stronger effect = higher value
# [4] = HIF-1a luciferase reporter signal reduction – MiaPaCa-2 cells, single concentration, counter-screen for HIF-2a inhibitor project, confirmation (AID 651589;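 active means mean inhibition of the reporter signal across four replicates at the single tested dose of 50% or more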); settings: MiaPaCa-2 HIF-1a luciferase reporter, desferoxamine, overnight; at 18.8 µM; stronger effect = higher value
# Chain of Tumor necrosis factor receptor superfamily member 10B (Homo sapiens) (O14763 whole entry, looked up): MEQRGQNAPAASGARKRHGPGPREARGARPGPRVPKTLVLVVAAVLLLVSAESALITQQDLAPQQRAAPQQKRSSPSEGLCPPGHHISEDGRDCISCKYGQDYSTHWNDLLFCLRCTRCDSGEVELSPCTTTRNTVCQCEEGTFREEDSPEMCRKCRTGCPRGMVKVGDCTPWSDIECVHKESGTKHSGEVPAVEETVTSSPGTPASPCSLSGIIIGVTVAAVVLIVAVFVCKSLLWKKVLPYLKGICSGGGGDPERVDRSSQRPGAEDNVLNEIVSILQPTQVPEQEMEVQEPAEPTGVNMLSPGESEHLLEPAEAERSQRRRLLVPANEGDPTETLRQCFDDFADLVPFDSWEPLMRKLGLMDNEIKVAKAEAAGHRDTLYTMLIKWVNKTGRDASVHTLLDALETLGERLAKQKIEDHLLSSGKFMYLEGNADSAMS
structure (smiles),measurement,setting,value
CC(C)c1ccc(C(=O)Nc2cccnc2)cc1,activity,[1],57.1%
same,activity,[2],56.2%
CC(C)(C)c1cc(C(=O)N/N=C/c2ccc([N+](=O)[O-])s2)n[nH]1,inhibition,[3],74.6% (active)
same,inhibition,[4],98.4% (active)
COCCOCCn1c(/C=C/c2ccccc2)nc2ccccc21,activity,[1],65.4%
same,activity,[2],77.1%
Cc1c(CCC(=O)O)c(=O)oc2cc3occ(-c4ccccc4)c3cc12,inhibition,[3],68.1% (active)
same,inhibition,[4],50.7% (active)
COc1ccc(C2c3ccc4ccccc4c3Oc3ncn(CCCN(C)C)c(=N)c32)cc1 (stereo not drawn),activity,[1],24.2%
same,activity,[2],76.8%
Nc1nc(-c2ccc(-c3ccccc3)cc2)cs1,activity,[1],51.2%
same,activity,[2],50.7%
COc1cccc(-n2c(SCC(=O)N3CCCCC3)nc3c([nH]c4ccccc43)c2=O)c1,activity,[1],28.7%
same,activity,[2],19.4%
N#C/C(=C/c1cccc([N+](=O)[O-])c1)c1nnc2n1CCCCC2,inhibition,[3],23.5% (inactive)
same,inhibition,[4],11.7% (inactive)
CC[C@@H](C)[C@H](NC(=O)CCc1c(C)c2cc3c4c(oc3c(C)c2oc1=O)CCCC4)C(=O)O,inhibition,[3],68.5% (active)
same,inhibition,[4],44.4% (inactive)
O=C(CCl)N(Cc1ccccc1)c1ccccc1,activity,[1],99%
same,activity,[2],98.9%
O=C(NC1=NCCS1)c1cccs1,activity,[1],-8.57%
same,activity,[2],-38%
Cc1ccc(NC(=S)NC(NC(=O)Cc2cccc3ccccc23)C(Cl)(Cl)Cl)cc1 (stereo not drawn),inhibition,[3],-32.9% (inactive)
same,inhibition,[4],98.7% (active)
O=C(/C=C/c1cccc(F)c1)N1CCc2ccccc21,activity,[1],55.1%
same,activity,[2],52.8%
CC(C)Cc1nc2oc3c(Cl)ncnc3c2c2c1CCC2,activity,[1],95.9%
same,activity,[2],96.4%
COc1ccc(-c2cc(CNc3nc(NC(C)C)nc4cc(-c5ccccc5)sc34)on2)cc1,activity,[1],91.6%
same,activity,[2],92.4%
CCOc1ccc(CNC(=O)C2CCCN(c3nnc(C)c4c(C)n(-c5ccccc5)nc34)C2)cc1 (stereo not drawn),inhibition,[3],6.1% (inactive)
same,inhibition,[4],-3.66% (inactive)
Cc1nc(SCCC(=O)O)c2cc(-c3ccccc3)sc2n1,activity,[1],59%
CCCCOc1ccc(-c2nc(=S)[nH][nH]2)cc1,activity,[1],67.1%
same,activity,[2],66.6%
O=C(/C=C/c1ccco1)Nc1scc(-c2ccccc2)c1C(=O)O,activity,[1],51.9%
same,activity,[2],39.8%
O=C(N/N=C/c1cccc(NC(=O)c2ccc(Cl)cc2)c1)c1ccc(O)cc1,activity,[1],58.4%
same,activity,[2],42%
Cc1ccccc1-c1nc2sc3c(c2c(=O)n1N)CCCC3,activity,[1],44%
same,activity,[2],46%
COc1cc(/C=N/NC(=O)c2nnn(-c3nonc3N)c2C)ccc1OCc1ccc(Cl)cc1,activity,[1],39%
same,activity,[2],20.6%
O=C1N(c2ccccc2)CCN1c1ccccc1,activity,[1],67.2%
same,activity,[2],62.8%
Brc1ccc(-c2cn3ccccc3n2)cc1,activity,[1],50.8%
same,activity,[2],62.2%
Cc1nc(NC(=S)NC(=O)c2ccccc2)sc1C,activity,[1],57.1%
same,activity,[2],57%
Cc1ccc(NC(=O)c2ccccc2)s1,activity,[1],40.7%
same,activity,[2],32%
O=C(O)c1ccc(N/N=C/c2cc3cc4c(cc3nc2Cl)OCCO4)cc1,activity,[1],96.3%
same,activity,[2],95.3%
CC1(C)CC(=O)C=C(c2ccc(-c3ccc4[nH]ccc4c3)cc2)C1=O,activity,[1],67.8%
same,activity,[2],64.4%
FC(F)(F)c1nnc(-c2ccccc2)nc1Sc1ccc(Cl)cc1,activity,[1],42.7%
same,activity,[2],46.2%
COc1cc2c3nnc(-c4ccc(F)cc4)c-3cn(Cc3ccccc3)c2cc1OC,activity,[1],40.5%
same,activity,[2],57.5%
Cc1ccc2nc(N(CCCN(C)C)C(=O)c3ccc(S(=O)(=O)N4CCc5ccccc5C4)cc3)sc2c1,activity,[1],55.4%
same,activity,[2],68.3%
COc1cc2c3nnc(-c4ccc(F)cc4)c-3cn(Cc3cccc(C)c3)c2cc1OC,activity,[1],48.9%
same,activity,[2],67%
Cc1ccsc1/C=N/NC(=O)c1ccc2c(c1)OCCO2,activity,[1],75.9%
same,activity,[2],68.2%
CCCOc1ccc(-c2cn3ccccc3n2)cc1[N+](=O)[O-],activity,[1],57%
same,activity,[2],52.1%
O=C1C(=Cc2ccccc2Cl)CCc2ccccc21,activity,[1],62.3%
same,activity,[2],51.9%
O=C(Nc1ccc(N2CCN(Cc3ccccc3F)CC2)cc1)c1ccc([N+](=O)[O-])o1,activity,[1],99%
same,activity,[2],98.8%
Fc1cccc2sc(Nc3nc4cc5c(cc4s3)OCCO5)nc12,activity,[1],40.2%
same,activity,[2],28.4%
COc1cc(/C=C2\Oc3ccc(C#Cc4ccc(O)cc4)cc3C2=O)cc(OC)c1,activity,[1],80.5%
same,activity,[2],83.2%
Cc1ccccc1C(=O)Nc1ccc2c(c1)OCCO2,activity,[1],61.1%
same,activity,[2],63.2%
CC(OC(=O)c1cc(O)c2ccccc2c1O)C(=O)Nc1ccc(C(N)=O)cc1 (stereo not drawn),activity,[1],49.5%
same,activity,[2],49.2%
C(=Cc1nc2ccccc2o1)c1ccc2c(c1)OCO2,activity,[1],86.1%
same,activity,[2],84%
O=C(Oc1c(CN2CCOCC2)cc(Cl)c2cccnc12)c1ccc(F)cc1,activity,[1],53.5%
same,activity,[2],56.1%
